The results in this text go back to PubChem BioAssay (NCI).

The panel holds about 83,000 compounds, 20% with a hit somewhere; the sample as a whole holds those more often.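 Single-dose data. Exposure time 48 hours. Values below 10 considered active.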 Values without a mark were called inactive. The source made the active and inactive calls.

Among the test systems are NCI-H23 lung; NCI-H226 lung; NCI-H322M lung; NCI-H460 lung; HOP-92 NSCLC; NCI-H522 lung; A549/ATCC NSCLC; 786-0 renal; COLO 205 colon; HOP-62 NSCLC.
Assay in all cases: NCI-60 one-dose screen, 48 h (100 = growth as untreated, 0 = no growth, -100 = all killed)
Holding throughout (conditions): 10 µM

Take `CN1C(=O)N(C)C2SC(N/N=C/c3ccc(F)cc3)=NC21` (stereo unspecified): the growth is 63.5% in the test with NCI-H23 lung; 75.6% in the test on NCI-H226 lung; 97.4% in the test on NCI-H322M lung; 32.6% in the test on NCI-H460 lung; 71.1% with HOP-92 NSCLC; 14.7% in the test on NCI-H522 lung. Besides, the growth in the test on A549/ATCC NSCLC is 49.6%; in the test with 786-0 renal, 50.2%; in the test with COLO 205 colon, 46.5%.
`Cc1ccc(NC(=O)NCn2c(=O)[nH]c3ccccc3c2=O)cc1`: the growth was 53.2% with NCI-H23 lung; 22.5% with NCI-H226 lung; 89.1% with NCI-H322M lung; 64.7% in the test with NCI-H460 lung; 30.7% with HOP-92 NSCLC; 73.7% in the test on NCI-H522 lung. The growth with A549/ATCC NSCLC was 81.1%; in the test with 786-0 renal, 50.7%; in the test on COLO 205 colon it was 115%.
`COc1cccc(C(N)=Nc2ccc(OCCCCCCn3cncn3)cc2)c1`: the growth in the test on NCI-H23 lung is 21.1%; with NCI-H322M lung, 60.5%; with HOP-62 NSCLC it was 20.7%; in the test on NCI-H460 lung, 28.1%; in the test with HOP-92 NSCLC, 79.3%; in the test with NCI-H522 lung it was -2.45% (active). Also, the growth is 26.5% with A549/ATCC NSCLC and 40.9% with 786-0 renal.
Consider `Cc1ccc2nc(COc3ccc(C(=O)NNC(=S)NC(=O)c4ccccc4)cc3)[nH]c2c1`, for which the growth in the test on NCI-H23 lung was 53.3%; in the test with NCI-H226 lung it was 60.7%; in the test with NCI-H322M lung, 80.7%; with NCI-H460 lung, 20.5%; in the test with HOP-92 NSCLC, 80.6%; in the test on NCI-H522 lung, 60.5%. The growth in the test on A549/ATCC NSCLC was 53.9%; in the test on 786-0 renal it was 74.4%; in the test on COLO 205 colon, 84%.
Turning to `COc1cccc(-c2ccc(/C=N/NC(=O)c3[nH]c4ccc(Br)cc4c3-c3ccccc3)o2)c1`, the growth with NCI-H23 lung was 22.4%; in the test on NCI-H226 lung, 31.4%; in the test with NCI-H322M lung, 45.7%; in the test on NCI-H460 lung, 4.13% (active); in the test with HOP-92 NSCLC it was 54.4%; in the test on NCI-H522 lung, -42.8% (active). The growth was 19.6% in the test with A549/ATCC NSCLC, 9.39% (active) in the test on 786-0 renal and -40.6% (active) with COLO 205 colon.
For `O=C(c1ccc(Cl)cc1)C1[C@H](c2ccccc2Br)[C@@H](c2ccccc2)NC12C(=O)Nc1ccc(Br)cc12` (stereo partly specified), the growth in the test on NCI-H23 lung was 3.35% (active); in the test on NCI-H226 lung, 12.5%; with NCI-H322M lung, 41.6%; in the test on NCI-H460 lung, 2.66% (active); in the test with HOP-92 NSCLC it was 4.57% (active); in the test with NCI-H522 lung it was -24.4% (active). For the same compound, the growth with A549/ATCC NSCLC is 0.826% (active); with 786-0 renal, -2.24% (active); in the test on COLO 205 colon it was -49.6% (active).
As to `NS(=O)(=O)c1ccc(NC(=O)CSc2ccc(-c3ccc(Cl)cc3)nn2)c(Br)c1`, the growth with NCI-H23 lung is 61.1%; in the test on NCI-H226 lung it was -5.33% (active); in the test with NCI-H322M lung, 48.5%; in the test with NCI-H460 lung, 23%; in the test on HOP-92 NSCLC it was -14.4% (active); in the test with NCI-H522 lung, 63.6%. For the same compound, the growth with A549/ATCC NSCLC is 28.5%; with 786-0 renal, 19.1%; in the test with COLO 205 colon, 69.4%.
As for `CCCCSc1nc(Nc2ccc(/C(C)=N/NC(N)=S)cc2)c(C#N)c(-c2ccccc2)n1`, the growth with NCI-H23 lung was 23.7%; in the test with NCI-H226 lung it was 4.29% (active); in the test with NCI-H322M lung it was 59%; in the test with NCI-H460 lung it was 12.1%; with HOP-92 NSCLC, -19.7% (active); with NCI-H522 lung, 39.6%. The growth in the test with A549/ATCC NSCLC was 12.8%; in the test with 786-0 renal it was 3.01% (active); in the test on COLO 205 colon, 59.6%.
Regarding `COc1cc(NC(=O)CSc2nnc(-c3ccc4nc(-c5ccc(Cl)cc5)[nH]c4c3)o2)cc(OC)c1OC`, the growth in the test on NCI-H23 lung was 40.3%; in the test on NCI-H226 lung it was 38.7%; in the test with NCI-H322M lung it was 90.8%; with NCI-H460 lung, 67.2%; in the test on HOP-92 NSCLC, 128%; in the test with NCI-H522 lung, 45.1%. In addition, the growth is 90.4% in the test on A549/ATCC NSCLC, 78.3% in the test on 786-0 renal and 82.4% in the test with COLO 205 colon.
For `Cc1ccc(/C=C/C(=O)c2ccc(NC(=O)CSc3nnc(-c4c[nH]c5ccccc45)n3-c3ccccc3)cc2)cc1`, the growth in the test on NCI-H23 lung was 74.3%; in the test with NCI-H226 lung it was 80.7%; in the test with NCI-H322M lung, 92.8%; in the test with NCI-H460 lung, 84.6%; in the test on HOP-92 NSCLC, 92%; with NCI-H522 lung, 81.7%. In addition, the growth in the test with A549/ATCC NSCLC was 95.9%; in the test with 786-0 renal, 109%; in the test with COLO 205 colon, 102%.
Turning to `Cc1ccc(S(=O)(=O)c2nc(-c3ccccc3)oc2S(=O)(=O)CC(=O)N2CCCC2)cc1`, the growth is -77.9% (active) in the test on NCI-H23 lung; 56.3% in the test on NCI-H226 lung; 73.6% with NCI-H322M lung; 26.4% in the test on NCI-H460 lung; -85.6% (active) in the test on HOP-92 NSCLC; -96.3% (active) in the test with NCI-H522 lung. Moreover, the growth was 63.4% with A549/ATCC NSCLC, -57.3% (active) in the test with 786-0 renal and -93.2% (active) in the test on COLO 205 colon.
Turning to `CC(C)CCSc1nc(NC2CC2)c(C#N)c(-c2ccc(C(C)C)cc2)n1`, the growth in the test on NCI-H23 lung is 101%; with NCI-H226 lung it was 106%; in the test with NCI-H322M lung, 113%; in the test on NCI-H460 lung, 120%; in the test on HOP-92 NSCLC it was 114%; with NCI-H522 lung it was 90.7%. For the same compound, the growth is 106% with A549/ATCC NSCLC, 93.6% in the test with 786-0 renal and 126% in the test with COLO 205 colon.
For `CCCn1c(=O)c2[nH]c(-c3ccc(OCc4nc5ccc(F)cc5[nH]4)cc3)nc2n(CCC)c1=O`, the growth with NCI-H23 lung is 26.3%; in the test with NCI-H226 lung it was -36.1% (active); in the test on NCI-H322M lung, 23.8%; in the test on NCI-H460 lung, -50.8% (active); with HOP-92 NSCLC, -27.5% (active); in the test on NCI-H522 lung, 24.3%. Also, the growth with A549/ATCC NSCLC is 36%; in the test on 786-0 renal, -87.2% (active); with COLO 205 colon it was 25.5%.
